# Tau fibril ThT = qHTS for Inhibitors of Tau Fibril Formation, Thioflavin T Binding. Microtubule-associated protein tau (Homo sapiens), P10636. recombinant tau K18 P301L, heparin-induced fibrillization, ThT fluorescence. Potency, µM (doses to about 57.4 µM), for the others: at the highest dose activity, negative = inhibition, usual class: inhibitors. 2.1% of 270,000 active. AID 1460, 2008; note: potency is the fitted concentration of half-maximal effect; nearly all actives have a fitted effect of over 55% in size
# Target sequence (P10636 561-689 P618L limits assumed): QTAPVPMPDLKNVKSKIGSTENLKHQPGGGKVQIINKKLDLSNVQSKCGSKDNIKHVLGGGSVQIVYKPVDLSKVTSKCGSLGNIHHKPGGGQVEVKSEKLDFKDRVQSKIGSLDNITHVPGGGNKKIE
#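 Fibril formation assay: tau K18 P301L at 15 uM with trace Alexa 594 label, heparin inducer 20 uM, pH 7 sodium acetate buffer, 37 C for 6 hr; endpoint ThT signal.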
# G9a inh = qHTS Assay for Inhibitors of Histone Lysine Methyltransferase G9a | Potency, µM (highest dose often 102 µM), inactives show at the top dose activity, negative = inhibition, hits mostly inhibitors | G9a H3K9 monomethylation, AlphaScreen, 2 h | 8.8% of 350,000 active | AID 504332, 2011 | Histone-lysine N-methyltransferase EHMT2 (Homo sapiens), Q96KQ7; note: potency is the fitted concentration of half-maximal effect; nearly all actives have a fitted effect of over 75% in size
# Target sequence (Q96KQ7 913-1193 limits assumed): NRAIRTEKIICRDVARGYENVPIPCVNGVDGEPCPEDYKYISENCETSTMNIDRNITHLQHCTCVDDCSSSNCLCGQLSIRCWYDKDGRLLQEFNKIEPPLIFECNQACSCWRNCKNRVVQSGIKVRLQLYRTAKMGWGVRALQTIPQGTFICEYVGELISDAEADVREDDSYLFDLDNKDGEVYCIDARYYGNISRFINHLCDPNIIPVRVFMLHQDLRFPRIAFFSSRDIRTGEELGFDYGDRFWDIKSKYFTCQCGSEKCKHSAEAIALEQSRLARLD
#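 AlphaScreen read-out: biotin-H3K9 peptide (500 nM) methylation by 20 nM enzyme with 20 uM SAM, 2 h at room temperature after 15 min compound preincubation; anti-monomethyl H3K9 antibody plus donor/acceptor beads, 10 min dark.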
# Tau fluor counter = Counterscreen qHTS for Inhibitors of Tau Fibril Formation, Fluorescence Polarization; Potency, µM (highest dose often 57.7 µM), without a hit: at the highest dose activity change, negative = decrease; tau K18 P301L (four-repeat tau fragment) Alexa594 fluorescence, heparin fibrillization; 0.93% of 280,000 active; note: potency is the fitted concentration of half-maximal effect; nearly all actives have a fitted effect of over 55% in size
#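 Human K18 P301L tau (15 uM unlabeled plus 0.24 uM Alexa 594-labeled, final) in 100 mM sodium acetate pH 7 was mixed with compound and 20 uM heparin and incubated 6 hr at 37 C.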
# FBPA coupling cs = qHTS Assay for Inhibitors of Fructose-1,6-bisphosphate Aldolase from Giardia Lamblia: Coupling assay counterscreen | coupling enzyme system counterscreen, AmpLite Red fluorescence | activity change, negative = inhibition, % at 58.2 µM, hits read low | 0.67% of 290,000 active | AID 2472, 2010; in the data active = activity change below about -30%
#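 Counterscreen of the coupled detection system alone, without aldolase: glyceraldehyde-3-phosphate coupling enzymes plus AmpLite Red readout. Compounds at 57.5 uM final, 10 min RT preincubation, 20 min RT reaction, fluorescence 525/598 nm.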
# Sfp inh = qHTS Assay for Inhibitors of Bacillus subtilis Sfp phosphopantetheinyl transferase (PPTase). 4'-phosphopantetheinyl transferase ffp (Bacillus subtilis), Q9F4F7. Potency, µM, inactives show largest response in the series, negative = inhibition, usual class: inhibitors. 3.5% of 310,000 active. AID 1490, 2009. Biochemical Sfp PPTase activity, qHTS;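 note: the enzyme is Sfp with the accession as filed and its product quenches rhodamine fluorescence; potency is the fitted concentration of half-maximal effect; 0% = enzyme reaction without inhibitor and -100% = no enzyme wells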
#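 Sfp 15 nM + cpd, 15 min RT; start w/ rhodamine-CoA 5 uM, BHQ-2-YbbR 12.5 uM (final); 50 mM Hepes pH 7.6, 10 mM MgCl2, 0.01% NP-40, 0.01% BSA; read 525/598 nm at 0 and 30 min.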
# Tau fibril FP = qHTS for Inhibitors of Tau Fibril Formation, Fluorescence Polarization | Microtubule-associated protein tau (Homo sapiens), P10636 | K18 P301L tau heparin fibrillization, Alexa594 FP, 6 h | Potency, µM (titrated, usually from 57.7 µM), without a hit: at the highest dose activity, negative = inhibition, actives largely listed as inhibitors | 0.39% of 280,000 active; note: potency is the fitted concentration of half-maximal effect; nearly all actives have a fitted effect of over 55% in size
#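 Compound effects on tau fibrillization are measured by Alexa 594 fluorescence polarization (ex 555, em 632 nm). K18 P301L tau is used at 15 uM with 0.24 uM labeled tracer, and 20 uM heparin induces aggregation over 6 hr at 37 C.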
# * marks the source's active call; other numbers are inactive results; ? = inconclusive; nt = no result given; [ ] = dose if it differs, or a comment. Compounds with a hit are over-represented: about 11% of the library has one in this group of screens. Unless noted, calls come from the whole dose curve; as a rule, active = well fitted curve in the direction sought with a large enough effect; inconclusive = small, poorly fitted or top-dose-only effect, or another doubt; inactive = no such curve, though single readings can be large; an effect the other way counts as inactive or inconclusive. Unless noted, % is set by controls: 0 for no effect and ±100 for the full control effect.
SMILES,Tau fibril ThT,G9a inh,Tau fluor counter,FBPA coupling cs,Sfp inh,Tau fibril FP
COCC(=O)Nc1nnc(-c2cccs2)s1,-2%,45µM*,-8%,5,-12%,-1%
O=C(COC(=O)c1cccc(Br)c1)NCCC1=CCCCC1,-10%,3%,-7%,3,-14%,4%
COc1ccc(/C=C/C(=O)c2ccncc2)c2ccccc12,16µM*,?,-13%,-43*,?,?
CCOc1cc(OCC)cc(C(=O)NC(=S)Nc2cccc(C(F)(F)F)c2)c1,-2%,-3%[59 µM],-22%,-8,89µM*,-6%
Cc1ccc(C)c(NC(=S)N2CCC(NC(=O)c3ccc(F)cc3)CC2)c1,nt,4%,nt,-2,12%,nt
Cc1cc(C)n2cc(CSc3nnnn3-c3ccc(Cl)cc3)nc2n1,-4%,40µM*,-1%,0,?,2%
O=C(Cn1c(SCCOc2ccccc2Cl)nc2ccccc21)N1CCOCC1,-2%,-12%[59 µM],3%,nt,nt,8%
CCn1c(SCC(=O)Nc2ccc3c(c2)OCO3)nc2c(c1=O)SC(C)C2 (centres undefined),-18%,-44%[59 µM],-12%,4,18%,2%
CC(=O)Oc1ccc(/C=N/NS(=O)(=O)c2ccc(C)cc2)c(OC(C)=O)c1,nt,40µM*,nt,3,5%,nt
Cc1cc(O)c(C(c2ccc(Cl)cc2)N2CCN(c3ccccc3)CC2)c(=O)n1Cc1ccco1 (centres undefined),?,?,-11%,nt,nt,-9%
O=C(CN1C(=O)NC(Cc2c[nH]c3ccccc23)C1=O)Nc1cccc(S(=O)(=O)N2CCCCCC2)c1 (centres undefined),-4%,?,14µM*[quencher],-9,15%,-10%
OCCOCCn1c(-c2ccccc2)nc(=S)c2c1CCCC2,-7%,50µM*,-9%,1,?,-3%
O=C(N/N=C/c1ccc(OCc2ccccc2)cc1)c1cc[n+](Cc2ccccc2)cc1,?,71µM*,-22%,4,-14%,8%
COc1ccc(S(=O)(=O)N2CCN(C(=O)CCc3c[nH]c4ccccc34)CC2)cc1,nt,15%[12.7 µM],nt,nt,nt,nt
COc1ccc(CNc2nc3nc(C)c(Cl)c(=O)n3[nH]2)cc1,-10%,56µM*,2%,-2,11%,6%
Cc1ccc2nc(/C(C#N)=C\c3cc(C)n(-c4cccc([N+](=O)[O-])c4)c3C)[nH]c2c1,?,?,?,1,7%,?
O=C(Cn1cc(/C=N/NC(=O)c2cccc3ccccc23)c2ccccc21)Nc1ccc(F)cc1,-1%,-5%[59 µM],?,-4,21%,-12%
Cc1cc(C)cc(OC(C)C(=O)Nc2ccc(S(=O)(=O)Nc3cc(C)nc(C)n3)cc2)c1 (centres undefined),nt,?,nt,nt,6%,nt
C/C(Cn1nnc([N+](=O)[O-])n1)=N\NC(=O)c1ccc(O)cc1O,?,-3%[59 µM],-23%,-36*,-9%,-4%
CSc1nc(O)c(C(c2ccc(C)cc2)c2c(O)nc(SC)[nH]c2=O)c(=O)[nH]1,nt,40µM*,nt,7,-2%,nt
COC(=O)c1ccc(CSc2ccc3nnc(-c4cccnc4)n3n2)o1,-3%,25µM*,2%,3,1%,-3%
CCC1(c2ccc(Cl)cc2)NC(=S)N(c2ccccc2)N1 (centres undefined),?,13µM*,-27%,4,56µM*,-2%
O=C(CNCc1ccccc1)Nc1cccc(Cl)c1Cl,nt,10µM*,nt,0,?,nt
Cc1c(C(=O)NCc2ccc(F)cc2)sc2nc3n(c(=O)c12)CCC3,?,-3%[59 µM],-8%,nt,nt,-13%
COc1ccc2oc(C(=O)Nc3nc(-c4ccccn4)cs3)c(C)c2c1,nt,50µM*,nt,nt,nt,nt
SMILES,Tau fibril ThT,G9a inh,Tau fluor counter,FBPA coupling cs,Sfp inh,Tau fibril FP
CCCCCSc1nnc(-c2cc(Br)ccc2N)c(=O)[nH]1,?,45µM*,-16%,6,5%,3%
CCn1c2ccccc2c2cc(CNCCCN3CCOCC3)ccc21,nt,?,nt,1,-2%,nt
COc1ccc(S(=O)(=O)N2CCC[C@H]2C(=O)NC2=NCCS2)cc1,-8%,16%,-8%,nt,12%,-7%
S=c1[nH]cc(-c2ccccc2)n1-c1ccccc1,-1%,0.89µM*,-7%,-1,45µM*,-1%
COc1ccc(C(=O)CSc2n[nH]c(-c3ccco3)n2)cc1,?,?,-8%,0,?,-7%
NCCCCCc1cn(CC(=O)NCCCCCCCCCCC(=O)N2CCNCC2)nn1,nt,25%[2.33 µM],nt,nt,nt,nt
C=CC[n+]1c(-c2ccc(OCC)cc2)csc1NNC(=O)Nc1ccccc1,13µM*,?,?,2,-17%,-8%
CCC(=O)N1CCc2cc(CNS(=O)(=O)c3ccc(NC(=O)CC(C)C)cc3)ccc21,-7%,11%[59 µM],-8%,nt,nt,1%
COc1ccc(/C=N/Nc2nc(N3CCCC3)nc(N3CCCC3)n2)cc1,-17%,3%,-8%,5,-2%,10%
CCOC(=O)c1cc(C#N)c(SCC(=O)c2cc(C#N)c(SC)nc2C)nc1C,?,45µM*,?,4,16µM*,?
COc1ccc(CNC2CC(C)N(C)CC2C)cc1OC (centres undefined),nt,-11%,nt,0,2%,nt
COc1cc(-c2cc(OC)c3c(C)oc(C)c3c(=O)c2)ccc1OC(=O)c1cccc(C)c1,?,?,-15%,nt,nt,2%
Cc1cccc(NC(=O)c2nc[nH]c2C(=O)N[C@@H](Cc2ccccc2)C(=O)OCc2ccccc2)c1,?,5%[12.7 µM],?,2,24%,11µM*
Cc1sc(NC(=O)c2ccco2)nc1-c1ccccc1,?,9%[12.7 µM],-25%,2,-1%,-3%
CC(=O)c1c(C(=O)O)c2ccccc2[nH]c1=O,-6%,-1%[59 µM],-11%,1,2%,-3%
N#CCCn1nc(-c2ccccc2)cc1Nc1ccccc1NC(=O)C(F)(F)F,-4%,-11%,-23%,2,13%,1%
Cn1c(N=Nc2ccccc2)nc2ccccc21,5%,?,2%,-26,?,1%
CCCCCCCCCCCCCC[N+](C)(C)C,nt,-1%[12.7 µM],nt,nt,11µM*,nt
CC1CCN(c2nc3ccc(C(=O)N4CCN(Cc5ccccc5)CC4)cc3s2)CC1,-24%,71µM*,-12%,6,-8%,5%
O=C(COc1ccc(F)cc1)Nc1cc(S(=O)(=O)N2CCCCC2)ccc1N1CCCCC1,nt,2µM*,nt,nt,nt,nt
